A selection follows.
aSyn UTR act: Activators via SNCA 5'UTR binding, MLPCN; alpha-synuclein 5'UTR reporter, activators screen; AID 1814; 7.1% of 300,000 active; activity score, % (tested at 7.5 µM), hits read low; in the data active = activity score below about -60%
* hit, by the source's call.

SMILES	aSyn UTR act
COc1ccc(C(=O)Nc2cc(Cl)ccc2OC(=O)c2ccc(OC)cc2)cc1	-158*
CC(C)(C)c1nnc(NC(=O)Nc2ccc(Cl)cc2)s1	-114*
CCN(CC)c1ccc(NC(=O)Nc2ccccc2C(F)(F)F)cc1	-80*
CCN(C(=O)c1cccs1)c1nc(-c2ccc(OC)cc2)cs1	-130*
O=C(Nc1ccccc1)NN(C(=O)CCl)c1ccccc1	-125*
Nc1ccccc1C(=O)N/N=C1\C2CN3CCN(C2)CC1(c1ccccc1)C3	-92*
O=C(NCCN1C(=O)C2C3C=CC(C3)C2C1=O)Nc1ccc(Br)cc1 (stereo not given)	-144*
O=C(NC1CCCCC1)c1cc(-c2ccccc2Cl)on1	-162*
CCCn1c(O)c(N=Nc2ccc3ccccc3n2)c2ccccc21	-177*
Cc1ccc(C)c(CNC(=O)Nc2ccccc2)c1	-147*
Cn1nc(-c2ccc(N3CCCCC3)c(NC(=O)c3ccco3)c2)c2ccccc2c1=O	67
C/C(=N\Nc1nc2ccccc2[nH]1)c1ccc(C)o1	-237*
COc1ccc(OC)c2nc(-c3ccc4c(c3)OCO4)ccc12	-90*
O=C(Nc1ccc2c(c1)OCCO2)c1ccc(CN2CCOCC2)cc1	-148*
CCc1nc2oc3cc(OC)ccc3c(=O)c2c(=O)n1-c1ccccc1	-124*
CSc1ccc(NC(=O)NCc2ccccc2)cc1	-152*
O=c1[nH]c(=O)n([C@H]2C[C@H](O)[C@@H](CO)O2)cc1F	80
Fc1cccc(CSc2nnc3c(n2)[nH]c2ccccc23)c1	-142*
O=C(N/N=C/c1cccc(OCc2ccccc2)c1)c1cccs1	-72*
Cc1nc2ccc(NC(=O)c3ccc(Cl)s3)cc2s1	-238*
N/C(=N\OC(=O)COc1ccc(Cl)cc1Br)c1cccnc1	-157*
O=[N+]([O-])c1nn(-c2ccc3c(c2)OCCO3)n(O)c1=NC1CCCCCC1	-91*
COc1ccc2c(c1)[nH]c1c(=O)n(CCC3=CCCCC3)cnc12	-99*
O=C(Nc1cnc2sccn2c1=O)c1ccccc1Cl	-180*
COc1cccc2[nH]c(=O)c(-c3ccccc3)cc12	-136*
SMILES	aSyn UTR act
CC1=NN(C(N)=S)C(=O)C1N=Nc1cccc(C)c1 (stereo not given)	-75*
COc1ccccc1C(=O)Nc1ccc2ccccc2c1	-88*
O=C(CN1C(=O)CCC1=O)Nc1nc(-c2nc3ccccc3s2)cs1	-114*
O=C(Nc1cccc(-c2ccc(N3CCOCC3)nn2)c1)c1ccccc1Cl	-110*
Cc1cc(-c2n[nH]c(=S)n2/N=C/C(Cl)=C/c2ccccc2)n[nH]1	-164*
CCc1ccc(NC(=O)c2cnc3scc(C)n3c2=O)cc1	-247*
O=C(O)c1ccc(N/N=C/c2ccc(-c3ccccc3Cl)o2)cc1	-65*
Oc1ccc2ccccc2c1/C=N/Nc1nnc(-c2ncc[nH]2)c2ccccc12	102
Cc1ccc(N/C=C/C(=O)c2cccs2)cc1C	-180*
COc1ccc(NC(=O)c2sc(SC)nc2N)cc1	-197*
Nc1ccccc1C#Cc1ccc2[nH]ccc2c1	-174*
O=[N+]([O-])c1cccc(/C=N/N2CCN(c3ccccn3)CC2)c1	-99*
CCOc1ccc(-c2csc(NC(=O)c3ccco3)n2)cc1	-126*
Cc1cc(C)c2nc(NCCCNC(=S)NCCCN(C)C)c(C#N)cc2c1	96
Cn1cccc1C(=O)N/N=C/c1c(Cl)cccc1Cl	-100*
COc1ccc(C(=O)/C=C/c2cccs2)c(OC(=O)c2cccc([N+](=O)[O-])c2)c1	-366*
Cc1ccc2nc3ccc(N4CCCCCCC4)nn3c(=O)c2c1	-150*
CCOCCOC(=O)C1=C(C)Nc2ccc(C)cc2S1	-92*
Cc1cc(C)nc(N/N=C/c2ccccc2Cl)n1	-88*
CN(C)c1ccc(NC(=O)c2ccc3nsnc3c2)cc1	-166*
c1csc(-c2nc3ccccc3s2)c1	-148*
O=C(/C=C/c1ccccc1Cl)NCCc1ccccc1	-176*
COc1ccccc1NC(=O)/C=C/c1ccc2c(c1)OCO2	-167*
Cc1ccc(C)c(NC(=O)c2cc(-c3ccccc3O)n[nH]2)c1	-198*
Cc1nnn(-c2nonc2N)c1C(=O)N/N=C/c1ccccc1O	68
SMILES	aSyn UTR act
O=C1N=c2ccccc2=C1c1sc(Nc2cccc(O)c2)nc1O	-90*
Oc1cccc(-c2nc3ccc4ccccc4c3c3c2CCC3)c1	-137*
CC(C)(C)c1ccc(C(O)CCCN2CCC(C(O)(c3ccccc3)c3ccccc3)CC2)cc1 (stereo not given)	111
NC(=O)c1sc2nc(-c3ccco3)ccc2c1N	-62*
CCCC(=O)N1CCCC(c2nc(-c3cccc(OC)c3)no2)C1 (stereo not given)	-84*
CC(C)c1cccc(C(C)C)c1NC(=O)CCl	-76*
CCCCc1nc2cc(C(=O)N(C)C3CCOCC3)ccc2o1	-165*
C/C(=N\NC(=O)C1CC1)c1ccc(NC(=O)c2ccc(Br)o2)cc1	-110*
COc1ccc(-n2c(=S)[nH]c3cc(C(=O)Nc4ccc(C)c(F)c4)ccc3c2=O)c(OC)c1	-73*
Cn1c(NCc2ccc(Cl)cc2)nc2ccccc21	-100*
O=C(NC(=S)Nc1ccc2c(c1)OCCO2)c1ccccc1F	-155*
Cc1nc(SCc2ccc(OCCC(C)C)cc2)n[nH]1	-71*
C/C(=N\NC(=O)c1ccc(NS(=O)(=O)c2cccs2)cc1)c1ccccn1	71
Cc1ccc(N=C2NC(=O)S/C2=C\c2ccco2)cc1	-63*
O=C(Nc1ccc(NC(=O)c2ccco2)nc1)c1cccnc1	-75*
CC(C)C(NC(=O)OCc1ccccc1)C(=O)OCC(=O)N1CCCCC1 (stereo not given)	-132*
Cc1ccsc1/C=N/Nc1nc(Cl)c(Cl)cc1Cl	-162*
CCOC(=O)c1ccc2c(c1)NCc1cccc(OC)c1O2	-129*
Cc1cccc(/C(N)=N/OC(=O)c2cccs2)c1	-106*
O=C(/C=C/Nc1cccc(C(F)(F)F)c1)c1ccc(Oc2ncccn2)cc1	-94*
CCCn1nnc(NC(=O)c2sc3ccccc3c2Cl)n1	-104*
Cc1ccccc1OCc1nc(-c2ccccc2)no1	-178*
COc1ccc(NC(=S)NC(=O)C2CCCCC2)cc1	-86*
COc1ccc(Oc2ncnc3sccc23)cc1	-95*
O=C(O)c1ccccc1C(=O)NNc1cccc(Cl)n1	-108*
SMILES	aSyn UTR act
Fc1ccc(-c2csc(Nc3ccccn3)n2)cc1	-77*
O=C(CN1CCN(CCN2C(=O)c3cccc4cccc(c34)C2=O)CC1)c1ccc(F)cc1	-65*
COC(=O)CSc1nc2ccccn2c(=O)c1C=O	-173*
O=c1[nH]cnc2cc(-c3ccccc3)sc12	-95*
c1ccc(-n2ncc3c(NCCCN4CCOCC4)ncnc32)cc1	-97*
Cc1nc2sc(-c3ccccc3)cc2c(=O)n1/N=C/N(C)C	-156*
CCN(CC)CCNC(=O)c1nn(-c2ccc(C)cc2)c(=O)c2c1c1ccccc1n2C	-64*
O=C(CSC(=S)N1CCOCC1)c1cc2ccccc2oc1=O	-63*
Oc1cccc2c(NC(=S)Nc3ccc(OC(F)F)cc3)cccc12	-138*
CC(C)NC(=O)CSc1nc(-c2ccccc2)cs1	-160*
N#Cc1ccccc1NC(=O)c1ccc2c(c1)OCCO2	-94*
Cc1cc(C(=O)CSc2nnnn2C)c(C)n1C1CC1	-69*
Cc1cccc(NC(=O)c2ccc(-c3ccccc3[N+](=O)[O-])o2)c1	-85*
C/C(=N/NC(=O)c1ccoc1C)c1cccc(NC(=O)C2CC2)c1	-115*
O=C(CSC1=NCCS1)Nc1nc2ccccc2s1	-154*

Screening results (PubChem BioAssay)
